The record followed here is PubChem BioAssay AID720504 (National Center for Advancing Translational Sciences (NCATS), 2013).

Among all 360,000 compounds or so, about 10,000 (2.8%) were called active. Another 4% or so got no clear call; they are omitted. This is one part of a sample in which actives are shown more often than they occur. Calls come from the whole dose curve; as a rule, active = well fitted inhibition curve with a large enough effect; inconclusive = small, poorly fitted or top-dose-only effect; inactive = flat fitted curve, though single readings scatter.
% is set by controls: 0 for no effect and ±100 for the full control effect; potency is the fitted concentration of half-maximal effect.

For this test, the target named is Serine/threonine-protein kinase PLK1 (Homo sapiens) (UniProt P53350). The test is described as follows: qHTS for Inhibitors of PLK1-PDB (polo-like kinase 1 - polo-box domain): Primary Screen. For max response, negative = inhibition: series mostly up to about 57 µM. Note: nearly all actives have a fitted effect of over 65% in size. The conditions noted are these: Plk1 PBD binding of FITC phosphopeptide, fluorescence polarization. In general terms: Quantitative high-throughput screening tests each substance at several concentrations.
Chain of Serine/threonine-protein kinase PLK1 (Homo sapiens) (P53350 whole entry, looked up, the tested form may be a part): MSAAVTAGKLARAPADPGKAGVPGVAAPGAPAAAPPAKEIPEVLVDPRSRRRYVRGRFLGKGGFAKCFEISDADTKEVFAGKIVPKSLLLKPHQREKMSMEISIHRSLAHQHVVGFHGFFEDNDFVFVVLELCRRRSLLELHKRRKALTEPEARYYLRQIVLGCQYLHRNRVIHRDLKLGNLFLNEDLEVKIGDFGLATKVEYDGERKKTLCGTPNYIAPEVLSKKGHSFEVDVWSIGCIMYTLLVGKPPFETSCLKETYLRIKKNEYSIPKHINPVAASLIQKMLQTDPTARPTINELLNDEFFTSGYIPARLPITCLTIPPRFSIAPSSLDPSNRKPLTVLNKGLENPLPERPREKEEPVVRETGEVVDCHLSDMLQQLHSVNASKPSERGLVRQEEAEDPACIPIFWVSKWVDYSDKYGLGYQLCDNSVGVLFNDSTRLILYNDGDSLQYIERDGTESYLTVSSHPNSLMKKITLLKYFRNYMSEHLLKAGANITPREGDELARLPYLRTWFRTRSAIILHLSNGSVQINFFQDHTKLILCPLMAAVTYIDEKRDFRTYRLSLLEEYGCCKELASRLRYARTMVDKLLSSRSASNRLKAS
Consider `O=C(Nc1ccc(N2CCCCC2)cc1)c1cc(S(=O)(=O)N2CCOCC2)ccc1F`, for which the max response, negative = inhibition was 1.97% (inactive).
Regarding `Cc1ccc(C)c(S(=O)(=O)N2CC(=O)Nc3ccccc32)c1`, the Potency was 23.8 µM (active).
For `Cc1cc(NC(=O)CSC2=NS(=O)(=O)c3cc(Cl)ccc3N2)no1`, the max response, negative = inhibition was -2.92% (inactive).
Same read-out and setting: for `CCOC(=O)c1sc(=NC(=O)c2ccc(Br)cc2)n(C)c1C` the value was -3.76% (inactive); for `CC(CNC(=O)Cn1cnc2c(OCc3ccccc3)ncnc21)c1ccccc1` (stereo not given), -8.63% (inactive); for `C=CCn1cnc2scc(-c3ccccc3)c2c1=O`, -4% (inactive).
`O[C@H]1C[C@H](c2ccc(Cl)cc2)N(Cc2cccs2)C[C@@H]1n1cc(C2CC2)nn1`: the max response, negative = inhibition is -4.6% (inactive).
Same read-out and setting: for `O=C(NCc1ccco1)c1cccc(-c2ccc3nncn3c2)c1` the value was 6.92% (inactive).
Same read-out and setting: in the case of `CN(C)C(=O)c1cccc(-c2cnc3c(NC=O)cc(-c4ccc(F)cc4)cn23)c1` it was -19.5% (inactive); in that of `O=C(CSC1=NCCS1)Nc1nc(-c2ccccc2)cs1`, -11.4% (inactive).
Take `CC(=O)Nc1nc(N(C)C)nc(N(C)C)n1`: the max response, negative = inhibition is 6.17% (inactive).
On to `COc1ccc(C2C(C#N)=C(N)N(c3ncn[nH]3)C3=C2C(=O)CCC3)cc1` (stereo not given), for which the Potency was 26.7 µM (active).
As to `CCc1nc2ccc(C(=O)NC3CCN(Cc4ccccc4)CC3)cn2c1N(CC)CCOC`, the max response, negative = inhibition was -18.3% (inactive).
On the same count and under the same terms, for `C[C@H]1CN([C@@H](C)CO)C(=O)CCCn2nncc2CO[C@@H]1CN(C)S(=O)(=O)c1cccc(C#N)c1` the value was -7.11% (inactive).
`CC1=C(C(=O)N2CCOCC2)CC(CC(=O)NCCCN(C)C)C(=O)N1Cc1ccc(C(C)(C)C)cc1` (stereo not given): the max response, negative = inhibition is -2.35% (inactive).
For the compound `C[C@H]1COc2cc(N3CCSCC3)ccc2S(=O)(=O)N1`, the max response, negative = inhibition was -1.34% (inactive).
In the case of `O=C(NCc1ccccc1)C1c2ccccc2OCC(=O)N1CCCN1CCOCC1` (stereo not given), the max response, negative = inhibition is -0.492% (inactive).
`C[C@H]1CN([C@@H](C)CO)C(=O)CCCn2cc(nn2)CO[C@@H]1CN(C)S(=O)(=O)c1ccccc1C#N`: the max response, negative = inhibition was -15.7% (inactive).
Still for that read-out and setting: for `COc1ccc(CCCNC(=O)C2Cc3c(-c4cccc(C(N)=O)c4)ccnc3O2)cc1` (stereo not given) the value was -3.93% (inactive); for `Cc1ccc(Cc2c(-c3ccc(C)cc3)nc3c4ccccc4ccn23)cc1`, 5.48% (inactive).
For the compound `Nc1c(C(=O)O)cnn1-c1ccccc1`, the Potency is 23.8 µM (active).
Take `Cc1nc(C(F)(F)F)ccc1C(=O)N1CCC1(C)C(=O)NS(=O)(=O)c1ccccc1Cl` (stereo not given): the max response, negative = inhibition was -15.4% (inactive).
In the case of `O=C(CCc1[nH]c2ccccc2c1Sc1ccccc1)N(CCO)CCO`, the Potency was 29.9 µM (active).
Take `O=C(c1ccc(CS(=O)Cc2ccccc2Cl)o1)N1CCN(c2ccccc2)CC1` (stereo not given): the max response, negative = inhibition is -18.2% (inactive).
Regarding `COC(=O)CCC(=O)N1CCCC(CO)(Cc2ccccc2)C1` (stereo not given), the Potency was 21.2 µM (active).
As for `COc1ccc(-c2ccc(C(=O)NC(C)C)c3occc23)c(C)c1`, the max response, negative = inhibition is -5.99% (inactive).
Same read-out and setting: in the case of `COc1ccc(-c2[nH][nH]c(=O)c2NC(=O)c2ccc([N+](=O)[O-])cc2)cc1` it was -12.4% (inactive).
On the same count and under the same terms, for `Cc1nc2ccccn2c(=O)c1NC(=O)c1ccc(Br)o1` the value was -0.655% (inactive).
For `CN(C)CCN1CCN(c2cc(-c3cccc(Cl)c3)nc3ccnn23)CC1`, the max response, negative = inhibition was -12.4% (inactive).
On to `O=c1cc(CO)oc(C(Nc2cccc(C(F)(F)F)c2)c2ccccn2)c1O` (stereo not given), for which the Potency was 26.7 µM (active).
For the compound `Cc1cc(NC(=O)CCC(=O)N(c2cccc(F)c2)C(C(=O)NC2CCCC2)c2ccncc2)no1` (stereo not given), the max response, negative = inhibition was -7.93% (inactive).
On the same count and under the same terms, in the case of `O=C(CSc1nnc(-c2ccco2)n1-c1ccccc1)NCCc1ccccc1` it was -10.6% (inactive).
Consider `Cc1cc(C(=O)COC(=O)c2cccs2)c(C)n1-c1c(C)n(C)n(-c2ccccc2)c1=O`, for which the Potency is 29.9 µM (active).
Take `CCOC(=O)[C@]12CCCC=C1N(Cc1ccc3c(c1)OCO3)C(=O)[C@H](CC(=O)NCc1cccs1)C2`: the max response, negative = inhibition is -29.1% (inactive).
Consider `Cc1cc(C(=O)N2CCCC2(C)C(=O)O)c(C)o1` (stereo not given), for which the max response, negative = inhibition is -5.24% (inactive).
Consider `NC1=CC(=O)C(=O)c2cccnc21`, for which the max response, negative = inhibition is -7.35% (inactive).
Same read-out and setting: for `COc1ccccc1CNC(=O)c1cc(-c2cc(Cl)ccc2C)n[nH]1` the value was 0.345% (inactive); for `CC1(C)Cc2ccccc2-c2[nH]c(=S)[nH]c(=O)c21`, -13.9% (inactive).
On the same count and under the same terms, in the case of `COc1ccc2nc(N3C(=O)C(O)=C(C(=O)c4ccco4)C3c3ccco3)sc2c1` (stereo not given) it was -16.7% (inactive); in that of `CNc1cnc(-c2cc(OC)c(OC)c(OC)c2)cn1`, -14% (inactive).
Take `CCOC(=O)Cc1c(C)nc2c(C#N)c(C)nn2c1C`: the Potency was 18.9 µM (active).
On to `Cc1ccc(-c2ccc(CN3C(C(C)C)C(=O)N(Cc4cn(CCC5OCCCO5)nn4)CCS3(=O)=O)cc2)cc1` (stereo not given), for which the max response, negative = inhibition is -2.35% (inactive).
Still for that read-out and setting: in the case of `O=C(c1cccs1)N1C[C@H](n2cc(C3CC3)nn2)[C@@H](O)C[C@@H]1c1ccccc1` it was 0.263% (inactive); in that of `O=C(NNC(=S)Nc1ccc(Br)cc1Cl)c1ccco1`, -12.7% (inactive); in that of `O=S1(=O)CC(N2CCN(CCO)CC2)CN1C1CCCC1` (stereo not given), 3.7% (inactive).
With `CC1(C(=O)NS(=O)(=O)c2cccc(OC(F)F)c2)CCN1C(=O)COc1ccc(Cl)cc1` (stereo not given), the max response, negative = inhibition was 3.32% (inactive).
As to `Cc1nn(C)cc1N1C(=O)c2cccc3c(N)ccc(c23)C1=O`, the Potency was 2.38 µM (active).
Consider `Cc1c(NC(=O)CSc2nnnn2-c2ccc(C(=O)O)cc2)c(=O)n(-c2ccccc2)n1C`, for which the max response, negative = inhibition was -21.9% (inactive).
On the same count and under the same terms, in the case of `CCc1nc2c(OCc3ccc(C(=O)OC)cc3)cccn2c1N(C)C(=O)C(C)C` it was -10.3% (inactive).
The same measure, in the same setting: in the case of `Cc1sc(NC(=O)c2ccc3ncsc3c2)c(C(N)=O)c1C` it was -11% (inactive); in that of `COc1ccc(Cl)cc1NC(=O)CCS(=O)(=O)c1cc2c(cc1C)NC(=O)CO2`, -11.9% (inactive).
For `COc1ccc(S(=O)(=O)N2CCOCC2)c(C)c1C`, the max response, negative = inhibition was -1.42% (inactive).
Consider `CCOc1ccc2c(c1)c(=O)c(S(=O)(=O)c1ccc(C)cc1)cn2CC`, for which the Potency is 26.7 µM (active).
Consider `CC(C)Oc1ccc(CCc2n[nH]c(=S)n2Cc2ccccc2)cc1`, for which the max response, negative = inhibition was -8.99% (inactive).
Take `Cc1cc(C(=O)OCC(=O)Nc2nccs2)c2ccccc2n1`: the Potency is 3.36 µM (active).
On to `Cn1cnc(S(=O)(=O)N2C[C@@H](O)COC[C@@H]3O[C@H](CC(=O)NC4CCC4)CC[C@H]32)c1`, for which the max response, negative = inhibition is -0.717% (inactive).
Consider `O=C(Nc1ccc(Cl)cc1)c1csc([C@H]2C[C@H](O)[C@@H](CO)O2)n1`, for which the max response, negative = inhibition is -10.3% (inactive).
On the same count and under the same terms, for `C[C@@H]1Cn2cnc(C(=O)Nc3ccc(CNC(=O)OC(C)(C)C)cc3)c2C(=O)N1` the value was -11.4% (inactive); for `CCN(CC)S(=O)(=O)c1cccc(NC(=O)c2ccc(S(=O)(=O)N3CCCC3)cc2)c1`, 2.45% (inactive); for `CN(C(=O)CN1CCN(c2cc(-c3ccc(OCc4ccccc4)cc3)ncn2)CC1)c1ccccc1`, 2.08% (inactive).
